# PubChem BioAssay (NCI)
# “And” between values parts separate entries of the source, which are not always exact repeats. Equal values may be shown once. Compounds without any hit were thinned out: in the full panel of roughly 79,000, 15% have a hit. A structure can be active in one record and inactive in another. The source made the active and inactive calls. Rule as the data show it: active = growth inhibition above about 70%; inactive = the rest.
# Experiments:
# [1] = NCI Yeast Anticancer Drug Screen. Data for the rad52 strain (AID 147);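 also: 0% = growth of vehicle-treated control cultures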; settings: S. cerevisiae rad52 mutant growth inhibition, stronger effect = higher value
# Summary of the method: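 Compounds are applied to a genetically defined yeast strain lacking normal DNA damage repair, and inhibition of growth is expressed relative to cultures given vehicle only.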
# [2] = NCI Yeast Anticancer Drug Screen. Data for the wt1 strain (AID 149);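 also: 0% = growth of vehicle-treated wt1 cultures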; settings: S. cerevisiae wt1 strain (SPY 50644) growth inhibition, stronger effect = higher value
# Summary of the method: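 Compounds are added to wt1 yeast cultures. Growth is then measured. Inhibition is expressed relative to vehicle-treated controls.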
# [3] = NCI Yeast Anticancer Drug Screen. Data for the rad50EPP+ strain (AID 151);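 also: 0% = growth of vehicle-treated control cultures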; settings: S. cerevisiae rad50 mutant strain, stronger effect = higher value
# Summary of the method: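 Compounds were applied to the rad50EPP+ yeast strain, which bears a defined DNA repair alteration, and growth inhibition was determined relative to vehicle-treated cultures.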
# [4] = NCI Yeast Anticancer Drug Screen. Data for the mgt1 strain (AID 153); settings: S. cerevisiae mgt1 mutant growth inhibition, stronger effect = higher value
# Summary of the method: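 Strain: mgt1 yeast, one of a set carrying defined DNA damage repair or cell cycle control alterations. Compound-treated growth compared with vehicle.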
# [5] = NCI Yeast Anticancer Drug Screen. Data for the rad50 strain (AID 155);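 also: 0% = growth of vehicle-only cultures of the same strain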; settings: S. cerevisiae rad50 strain growth inhibition, stronger effect = higher value
# Summary of the method: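 Inhibition values express reduced yeast growth in compound-treated cultures relative to vehicle-treated controls.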
# [6] = NCI Yeast Anticancer Drug Screen. Data for the mec2-1 strain (AID 157); settings: S. cerevisiae mec2-1 strain, stronger effect = higher value
# Summary of the method: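 Strain: mec2-1 (DNA repair/cell cycle alteration). Compound exposure, then growth measured; inhibition expressed relative to vehicle.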
# [7] = NCI Yeast Anticancer Drug Screen. Data for the rad14 strain (AID 159);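 also: 0% = growth of vehicle-treated control cultures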; settings: S. cerevisiae rad14 strain growth inhibition, stronger effect = higher value
# Summary of the method: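 A mutant yeast strain defective in DNA damage repair is treated with compound; inhibition of its growth is scored against untreated, vehicle-exposed cultures.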
# [8] = NCI Yeast Anticancer Drug Screen. Data for the sgs1 mgt1 strain (AID 161);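 also: 0% = growth of cultures given vehicle only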; settings: S. cerevisiae sgs1 mgt1 strain, stronger effect = higher value
# Summary of the method: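 Read-out: growth inhibition vs vehicle controls. Cells: mutant yeast strain deficient in DNA damage repair.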
# [9] = NCI Yeast Anticancer Drug Screen. Data for the CLN2oe strain (AID 163);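 also: 0% = growth of vehicle-only control cultures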; settings: S. cerevisiae CLN2oe strain, stronger effect = higher value
# Summary of the method: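 Growth of a genetically modified yeast strain is measured after compound exposure and compared with cultures given vehicle alone.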
# [10] = NCI Yeast Anticancer Drug Screen. Data for the cln2 rad14 strain (AID 165);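 also: 0% = growth equal to vehicle treated cultures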; settings: S. cerevisiae cln2 rad14 strain, stronger effect = higher value
# Summary of the method: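 Compounds are applied to the cln2 rad14 yeast strain, and growth is then compared with that of vehicle-treated cultures to give inhibition.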
# [11] = NCI Yeast Anticancer Drug Screen. Data for the bub3 strain (AID 167); settings: S. cerevisiae bub3 mutant strain, stronger effect = higher value
# Summary of the method: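 Steps: expose the mutant yeast strain to compound; grow alongside vehicle-treated cultures; measure growth; express inhibition against the vehicle cultures.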
# [12] = NCI Yeast Anticancer Drug Screen. Data for the mlh1 strain (AID 171);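 also: 0% = growth of vehicle-treated control cultures of the same strain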; settings: S. cerevisiae mlh1 strain growth inhibition, stronger effect = higher value
# Summary of the method: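 Growth of the mutant yeast strain after compound exposure, expressed as inhibition relative to vehicle-only controls.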
# [13] = NCI Yeast Anticancer Drug Screen. Data for the sgs1 strain (AID 173);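 also: 0% = growth of vehicle-only control cultures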; settings: S. cerevisiae sgs1 mutant, stronger effect = higher value
# Summary of the method: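 Growth of a yeast strain bearing a defined genetic alteration is measured after compound treatment. Inhibition is expressed relative to vehicle-only controls.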
# [14] = NCI Yeast Anticancer Drug Screen. Data for the mlh1 rad18 strain (AID 175); settings: S. cerevisiae mlh1 rad18 strain growth inhibition, stronger effect = higher value
# Summary of the method: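 Read-out is yeast growth inhibition, calculated against vehicle-only controls. The compound was applied to a strain engineered with DNA damage repair alterations.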
# [15] = NCI Yeast Anticancer Drug Screen. Data for the rad18 strain (AID 177); settings: S. cerevisiae rad18 mutant growth inhibition, stronger effect = higher value
# Summary of the method: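 Growth of the mutant yeast strain after compound exposure, normalised to vehicle-only cultures.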
# [16] = at 5.0 µM (retest, dose inferred, filed as 0.5)
# [17] = at 50.0 µM (retest, dose inferred, filed as 5.0)
smiles,measurement,setting,value
Cc1cc(-c2cc(C)c(O)c(C(C)(C)C)c2)cc(C(C)(C)C)c1O,growth inhibition,[1]; at 1.2 µM,-37% (inactive)
same,growth inhibition,[1]; at 3.7 µM,-34% (inactive)
same,growth inhibition,[1]; at 11.0 µM,-17% (inactive)
same,growth inhibition,[1]; at 33.0 µM,48% (inactive)
same,growth inhibition,[1]; at 100.0 µM,75% (active)
same,growth inhibition,[2]; at 1.2 µM,-52% (inactive)
same,growth inhibition,[2]; at 3.7 µM,-49% (inactive)
same,growth inhibition,[2]; at 11.0 µM,-44% (inactive)
same,growth inhibition,[2]; at 33.0 µM,6% (inactive)
same,growth inhibition,[2]; at 100.0 µM,70% (active)
same,growth inhibition,[3]; at 1.2 µM,-35% (inactive)
same,growth inhibition,[3]; at 3.7 µM,-31% (inactive)
same,growth inhibition,[3]; at 11.0 µM,-29% (inactive)
same,growth inhibition,[3]; at 33.0 µM,-25% (inactive)
same,growth inhibition,[3]; at 100.0 µM,-4% (inactive)
same,growth inhibition,[4]; at 1.2 µM,-49% (inactive)
same,growth inhibition,[4]; at 3.7 µM,-51% (inactive)
same,growth inhibition,[4]; at 11.0 µM,-49% (inactive)
same,growth inhibition,[4]; at 33.0 µM,-16% (inactive)
same,growth inhibition,[4]; at 100.0 µM,57% (inactive)
same,growth inhibition,[5]; at 1.2 µM,-2% (inactive)
same,growth inhibition,[5]; at 3.7 µM,-4% (inactive)
same,growth inhibition,[5]; [16],43% (inactive) and 15% (inactive)
same,growth inhibition,[5]; at 11.0 µM,11% (inactive)
same,growth inhibition,[5]; at 33.0 µM,52% (inactive)
same,growth inhibition,[5]; [17],98% (active) and 74% (active)
same,growth inhibition,[5]; at 50.0 µM,70.5% (active) and 77.3% (active)
same,growth inhibition,[5]; at 100.0 µM,72% (active)
same,growth inhibition,[6]; at 1.2 µM,-30% (inactive)
same,growth inhibition,[6]; at 3.7 µM,-23% (inactive)
same,growth inhibition,[6]; [16],51% (inactive) and -6% (inactive)
same,growth inhibition,[6]; at 11.0 µM,-10% (inactive)
same,growth inhibition,[6]; at 33.0 µM,-2% (inactive)
same,growth inhibition,[6]; [17],98% (active) and 91% (active)
same,growth inhibition,[6]; at 50.0 µM,65.3% (inactive) and 61.5% (inactive)
same,growth inhibition,[6]; at 100.0 µM,55% (inactive)
same,growth inhibition,[7]; at 1.2 µM,-16% (inactive)
same,growth inhibition,[7]; at 3.7 µM,-10% (inactive)
same,growth inhibition,[7]; at 11.0 µM,-23% (inactive)
same,growth inhibition,[7]; at 33.0 µM,25% (inactive)
same,growth inhibition,[7]; at 100.0 µM,72% (active)
same,growth inhibition,[8]; [16],10% (inactive) and 18% (inactive)
same,growth inhibition,[8]; [17],45% (inactive) and 90% (active)
same,growth inhibition,[8]; at 50.0 µM,66.3% (inactive) and 80.8% (active)
same,growth inhibition,[9]; at 1.2 µM,-51% (inactive)
same,growth inhibition,[9]; at 3.7 µM,-62% (inactive)
same,growth inhibition,[9]; at 11.0 µM,-42% (inactive)
same,growth inhibition,[9]; at 33.0 µM,15% (inactive)
same,growth inhibition,[9]; at 100.0 µM,73% (active)
same,growth inhibition,[10]; [16],52% (inactive) and -17% (inactive)
same,growth inhibition,[10]; [17],81% (active) and 91% (active)
same,growth inhibition,[10]; at 50.0 µM,77.8% (active) and 65.8% (inactive)
same,growth inhibition,[11]; at 1.2 µM,-6% (inactive)
same,growth inhibition,[11]; at 3.7 µM,5% (inactive)
same,growth inhibition,[11]; [16],43% (inactive) and 5% (inactive)
same,growth inhibition,[11]; at 11.0 µM,24% (inactive)
same,growth inhibition,[11]; at 33.0 µM,40% (inactive)
same,growth inhibition,[11]; [17],52% (inactive) and 93% (active)
same,growth inhibition,[11]; at 50.0 µM,70.2% (active) and 37.4% (inactive)
same,growth inhibition,[11]; at 100.0 µM,65% (inactive)
same,growth inhibition,[12]; at 1.2 µM,-44% (inactive)
same,growth inhibition,[12]; at 3.7 µM,-31% (inactive)
same,growth inhibition,[12]; at 11.0 µM,-28% (inactive)
same,growth inhibition,[12]; at 33.0 µM,9% (inactive)
same,growth inhibition,[12]; at 100.0 µM,65% (inactive)
same,growth inhibition,[13]; at 1.2 µM,-20% (inactive)
same,growth inhibition,[13]; at 3.7 µM,-8% (inactive)
same,growth inhibition,[13]; at 11.0 µM,-6% (inactive)
same,growth inhibition,[13]; at 33.0 µM,30% (inactive)
same,growth inhibition,[13]; at 100.0 µM,59% (inactive)
same,growth inhibition,[14]; [16],46% (inactive) and 3% (inactive)
same,growth inhibition,[14]; [17],99% (active) and 92% (active)
same,growth inhibition,[14]; at 50.0 µM,70.5% (active) and 84.8% (active)
same,growth inhibition,[15]; at 1.2 µM,-42% (inactive)
same,growth inhibition,[15]; at 3.7 µM,-36% (inactive)
same,growth inhibition,[15]; at 11.0 µM,-26% (inactive)
same,growth inhibition,[15]; at 33.0 µM,29% (inactive)
same,growth inhibition,[15]; at 100.0 µM,74% (active)
